This is a sample that favours compounds with a hit; in the whole collection about 4.7% have one here.
tim10-1 inh = growth inhibitors of tim10-1 mutant yeast | S. cerevisiae tim10-1 ts strain growth, BacTiter-Glo, 24 h | inhibition, % at 20 µM | AID 463190 | 330,000 compounds, 2.2% hits;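 active = inhibition of at least 40%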;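 also: mutant grown at 25 °C; 0% = DMSO wells with yeast and 100% = wells holding no yeast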
SKKanGAS inh = SKKanGAS growth inhibition | S. pyogenes SKKanGAS, kanamycin growth, BacTiter-Glo, 6 h | inhibition, % at 7.5 µM | 300,000 compounds, 1.3% hits | AID 1662;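 active = mean replicate score, as percent of positive control median, at least 50; inconclusive = mean below 50 but one replicate at or above 50; inactive = mean and every replicate below 50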;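 also: strain carries kanamycin resistance gene driven by streptokinase promoter and grows in 40 µg/ml kanamycin; loss of luminescence reflects streptokinase promoter inhibition or plain growth inhibition; 0% = median of DMSO wells and 100% = positive control at its reference dose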
PfHsp90 yeast 2 = reduces growth (ATP signal) of yeast expressing P. falciparum Hsp90; S. cerevisiae expressing PfHsp90, BacTiter-Glo ATP, 48 h; yeast lacking PDR1 and PDR3 efflux regulators; 310,000 compounds, 0.32% hits; inhibition, % at 9.4 µM;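 active = every replicate shows inhibition above about 80%, whatever the replicate mean, limit read from the data; inconclusive = mean inhibition reaches the set limit but some replicate falls short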;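 also: 0% = DMSO neutral controls and 100% = 20 µM radicicol positive controls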
TIM10 inh = inhibits growth of TIM10 yeast strain; S. cerevisiae TIM10 strain growth, BacTiter-Glo luminescence, 24 h; inhibition, % at 10 µM; 330,000 compounds, 1.4% hits;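 active = inhibition of 40% or more at the single tested concentration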;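 also: wild-type TIM10 isogenic control strain grown at permissive 25 °C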
Calb FLC = affects C. albicans growth with fluconazole | C. albicans CaCi-2 (fluconazole-resistant clinical isolate) + fluconazole, Alamar Blue growth, 48 h | AID 1979 | growth inhibition, % (no concentration beside the values) | 300,000 compounds, 0.57% hits;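 active = growth inhibition above about 58% in most replicates, limit read from the data, passing the limit was not always enough; inconclusive = exactly half the replicates above a set limit; inactive = most replicates below a set limit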;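 also: all wells also contain fluconazole at 8 µg/ml as a sub-toxic cotreatment; 0% = median of DMSO wells and 100% = median of geldanamycin control wells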
tim23-1 inh = tim23-1 yeast growth inhibition; S. cerevisiae tim23-1 growth, BacTiter-Glo luminescence, 24 h; inhibition, % at 20 µM; 330,000 compounds, 1.3% hits;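 active = growth inhibition of the mutant yeast at or above 50%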;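 also: temperature-sensitive mutant grown at 25 °C; plate controls were DMSO-treated mutant yeast for no effect and medium wells lacking yeast for full effect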
tim10-1 confirm = tim10-1 yeast growth inhibition, confirmed. 7,400 compounds, 56% hits. AID 463213. shares compounds with tim10-1 inh. S. cerevisiae tim10-1 ts strain growth, BacTiter-Glo, 24 h. inhibition, % at 20 µM;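 active = inhibition of yeast growth at or above a set limit in either of two repeat tests at 20 µM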;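 also: tim10-1 mutant grown at permissive 25 °C to find synthetic lethal compounds; 0% = DMSO yeast wells and 100% = medium wells without yeast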
An asterisk follows results filed as active; u = inconclusive; x = not tested or not shown.

SMILES	tim10-1 inh	SKKanGAS inh	PfHsp90 yeast 2	TIM10 inh	Calb FLC	tim23-1 inh	tim10-1 confirm
COc1ccc(N2CCN(C(=O)c3cc(=O)c4cc(C)ccc4o3)CC2)cc1	15	6	-4	16	2	27	x
CCOC(=O)N1CCC(NC(=O)c2ccc3c(c2)N=C(C)c2c(C)ccc(C)c2S3)CC1	44*	9	-17	22	12	45	3
Cc1cccc(N2CCN(C(=O)C3CCN(c4ncnc5c4nc4n5CCCCC4)CC3)CC2)c1C	56*	-8	-77	29	-8	39	22
CN(C)c1nc(SCC(=O)Nc2ccccc2)nc(N2CCOCC2)n1	-5	-2	-11	27	u	11	x
COc1cc(C(=O)NCC2CCCO2)ccc1OCc1ccc(Cl)cc1Cl (stereo not given)	43*	3	-18	18	14	33	30*
CNC(=O)COC(=O)/C=C/c1cn(-c2ccccc2)nc1-c1ccc2c(c1)OCCO2	41*	-9	x	21	-2	11	29*
CCCOc1ccc(C(=O)NNC(=S)NC(=O)c2cc(-c3ccc(Cl)cc3)nc3ccccc23)cc1	46*	99*	-118	20	16	22	36*
CCCCC(CCC(=O)O)(C(=O)OCC)c1csc(Nc2ccccc2)n1 (stereo not given)	42*	2	-19	16	19	24	11
CC(=O)N1CCN(C(=O)c2cc(S(=O)(=O)N3CCN(c4ccccc4)CC3)ccc2Cl)CC1	6	x	x	6	x	11	x
CCNC(=S)Nc1scc(-c2ccccc2)c1C(=O)OCC	41*	34	-11	39	-4	33	31
CN1CCN(c2nc(C(N)=O)cc(-c3ccccc3)n2)CC1	-2	16	-41	-4	-13	8	x
c1ccc(-c2nnc(-c3ccccn3)nn2)nc1	23	7	-7	26	7	37	x
Cc1ccc(NS(=O)(=O)c2ccc(C)c(C(=O)NCC(c3ccccc3)N(C)C)c2)cc1 (stereo not given)	38	x	-6	20	x	37	x
C/C(=N/Nc1nc(-c2ccc(Cl)cc2)cs1)c1cccs1	45*	-1	1	17	-16	-1	13
Cc1ccc(S(=O)(=O)N2[C@@H](c3ccc(Br)cc3)C(C(=O)O)=CC[C@H]2c2ccc(Cl)c(Cl)c2)cc1	12	x	-65	13	x	41	x
S=C(NCC1CCCCC1)Nc1cccnc1	53*	3	18	16	8	31	43*
CCOC(=O)/C(C#N)=C1\SS/C(=C(/C#N)C(=O)OCC)S1	41*	-7	x	13	2	21	36*
C=CCNC(=S)NNC(=O)c1cccn(Cc2ccc(Cl)cc2Cl)c1=O	47*	3	x	-22	-1	12	30
CCc1ccc(-c2ccc3nnc(SCC(N)=O)n3n2)cc1	23	u	-15	15	32	15	x
COc1cccc2[nH]c3c(N4CCC(C)CC4)ncnc3c12	41*	4	-14	19	56	23	24
O=C(c1ccc(O)cc1)c1ccc(Cl)cc1	40	3	5	-4	2	39	26
CC(Oc1ccc2c(-c3ccccc3)cc(=O)oc2c1)C(=O)N1CCC[C@@H]1C(N)=O (stereo not given in full)	2	3	-7	6	-2	10	x
CC(OC(=O)c1cccnc1SCc1cc(=O)n2ccccc2n1)c1ccccn1 (stereo not given)	33	-3	1	24	44	40	x
Cc1ccc(C(C)(C)C)cc1S(=O)(=O)Nc1nc2ccccc2nc1Cl	41*	21	-15	18	32	44	40*
Cc1ccccc1C(=O)Nc1cccc(C(=O)N/N=C/c2cc(Cl)cc([N+](=O)[O-])c2O)c1	41*	11	-39	18	4	8	22
SMILES	tim10-1 inh	SKKanGAS inh	PfHsp90 yeast 2	TIM10 inh	Calb FLC	tim23-1 inh	tim10-1 confirm
Nc1cc(S(=O)(=O)N2CCCCC2)ccc1N1CCCCC1	45*	x	3	24	x	34	27
Cc1ccc(Nc2nc(N)c([N+](=O)[O-])c(NCCO)n2)cc1C	1	-6	7	7	0	-8	x
CN(C)c1ccc([C@@H]2[C@@H]([N+](=O)[O-])[C@H]3C=Cc4ccccc4N3[C@H]2C(=O)c2ccc(Cl)cc2)cc1	45*	x	-5	17	x	33	26
CCC(=O)N1CCc2cc(S(=O)(=O)NC(C(=O)N3CCN(c4ccc(F)cc4)CC3)C(C)C)ccc21 (stereo not given)	24	3	16	-4	-1	19	x
Cc1nnc(NC(=O)c2nc(S(=O)(=O)Cc3ccccc3)ncc2Cl)s1	15	6	21	16	4	15	x
CCCCOC(=O)Nc1cccc(C(=O)OCC)c1	46*	1	11	7	0	25	26
O=c1[nH]c2cc3ccccc3cc2nc1C(F)(F)F	42*	10	15	17	32	6	-9
COc1ccccc1OCCCC(=O)Nc1nnc(C2CCCO2)s1 (stereo not given)	-11	25	10	1	5	2	x
COc1ccc(CN(CC(=O)NCc2ccc(F)cc2)C(=O)CCC(=O)Nc2ccccn2)cc1	-25	3	-12	7	-5	2	x
O=C(CSc1nnc(-c2ccco2)o1)Nc1c(F)cccc1F	-7	x	3	6	x	-2	x
CSc1ccc(/C=C/C(=O)c2ccc(NC(=O)C(C)C)cc2)cc1	42*	11	8	32	36	39	40*
Cc1cc(NCCCN2CCOCC2)n2ncc(-c3ccc(Cl)cc3)c2n1	1	18	x	-26	32	38	x
CCOc1ccc(NC2=CC(=O)CC(c3ccco3)C2)cc1 (stereo not given)	18	-6	x	17	-11	8	x
COc1ccc(C(=O)N2CCN(S(=O)(=O)c3ccc(Br)cc3)CC2)cc1	15	x	5	9	x	30	x
O=C(O)CCCc1ccc2ccc3cccc4ccc1c2c34	43*	-10	-23	19	30	42	25
CC(=O)Nc1ccc2[nH]c3ccccc3c2c1	-5	-12	1	3	-4	18	x
CCc1ccc(/C=c2\s/c(=C\C(=O)C(C)(C)C)[nH]c2=O)cc1	53*	102*	-52	32	-7	50	44*
Cc1ccc(N2C(=O)CC(Sc3cccs3)C2=O)cc1 (stereo not given)	45*	4	9	18	-26	29	49*
O=C(CSc1ccc(-c2cccnc2)nn1)Nc1ccccc1C(F)(F)F	6	-3	x	1	5	11	x
CCN(CC)c1ccc(C2Nc3cccc4cccc(c34)N2)c(O)c1	43*	x	2	19	x	29	27
O=C1OC(c2ccc(O)cc2)(c2ccc(O)cc2)c2ccccc21	8	5	-11	13	x	-1	x

Screening results: PubChem, several laboratories
